# Casp7 inh – blocks human caspase-7 allosterically or competitively; Potency, µM (doses to about 57.5 µM), for the others: top-dose activity change, negative = inhibition, usual class: inhibitors; recombinant caspase-7, Ac-DEVD-AFC fluorescence rate; AID 889; 75,000 compounds, 0.02% hits; P55210; active means well fitted inhibition curve with a large enough effect in the main read-out, with a control signal flat, not every such curve was filed as active; inconclusive means small, poorly fitted or top-dose-only effect, or a change in a side signal; further: % of control where 0% means no effect
# Caspase-1 inhib – allosteric or competitive inhibitors of human caspase-1. Caspase-1 enzyme, Ac-WEHD-AFC fluorogenic rate. Potency, µM (highest dose often 57.5 µM), for the others: at the top dose activity change, negative = inhibition, usual class: inhibitors. 75,000 compounds, 0.03% hits. AID 900;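 further: plate controls were vehicle for no effect and no substrate for full effect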
# Target sequence (P29466 120-297 limits assumed): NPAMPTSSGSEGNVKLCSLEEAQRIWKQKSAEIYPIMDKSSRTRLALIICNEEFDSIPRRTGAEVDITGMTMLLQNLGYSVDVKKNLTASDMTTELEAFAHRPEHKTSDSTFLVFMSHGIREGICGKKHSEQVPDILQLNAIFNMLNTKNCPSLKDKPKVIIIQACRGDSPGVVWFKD
# Target sequence (P29466 317-404 limits assumed): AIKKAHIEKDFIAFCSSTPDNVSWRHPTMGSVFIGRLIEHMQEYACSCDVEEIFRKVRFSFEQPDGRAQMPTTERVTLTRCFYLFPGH
# TSHR agonist – activates the human thyroid stimulating hormone receptor. HEK293-CNG-TSHR cells (CNG channel as cAMP sensor), membrane potential dye, cAMP. Potency, µM (doses to about 57.1 µM), for inactives: at the highest dose activation, hits mostly activators. 73,000 compounds, 0.48% hits; active means well fitted activation curve with a large enough effect in the main read-out, with a control signal flat, not every such curve was filed as active; inconclusive means small, poorly fitted or top-dose-only effect, or a change in a side signal; inactive means no such curve, though single readings can be large or run the other way; % of control where 0% means no effect;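 further: the control signal comes from parental cells without the receptor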
#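 cAMP rise detected as CNG-channel membrane depolarization by fluorescent dye (emission 590 nm), 30 min after compound, following 60 min dye loading containing 100 uM RO 20-1724 at room temperature. Cells: TSHR/CNG HEK 293, with parental CNG HEK 293 as control.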
# ERK AVP block – blocks ERK signaling stimulated by vasopressin. Potency, µM (series often up to 57.5 µM), for inactives: top-dose activity, negative = inhibition, actives largely listed as inhibitors. HEK293-V1b, vasopressin-stimulated pERK AlphaScreen. 72,000 compounds, 0.99% hits; further: on the % scale 0 is the no-effect control and ±100 the full control effect; nearly all actives have a fitted effect of over 55% in size
#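 HEK293 cells stably expressing V1b receptor, preincubated 30 min at 37 °C with compound, then stimulated 5 min with 25 nM vasopressin. Phospho-ERK by AlphaScreen SureFire after 5 h RT; normalized to DMSO and vasopressin; AC50 by Hill fit.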
# HEK293 cAMP ctrl – raises cAMP in parental HEK293 cells, TSHR agonist counter-screen | parental HEK293 CNG cAMP sensor, membrane potential fluorescence | Potency, µM (top dose mostly 57.1 µM), inactives show at the highest dose activation, actives largely listed as activators | 73,000 compounds, 2.5% hits; further: % of control where 0% means no effect; nearly all actives have a fitted effect of over 55% in size
#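 Parental HEK 293 cells stably expressing a cAMP-gated CNG channel were loaded with membrane potential dye containing 100 uM RO 20-1724 for 60 min. Compound added for 30 min; depolarization read as fluorescence intensity at 590 nm.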
# GBA mod – modulators of human glucocerebrosidase; P04062; purified enzyme, resorufin glucoside fluorescence (screen aimed at inhibitors), 20 min; Potency, µM; 48,000 compounds, 1.1% hits; AID 360; in the data active means potency below about 15 µM; inconclusive means mostly about 16 µM to 33 µM;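 further: the screen sought inhibitors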
# Target sequence (P04062 whole entry, looked up): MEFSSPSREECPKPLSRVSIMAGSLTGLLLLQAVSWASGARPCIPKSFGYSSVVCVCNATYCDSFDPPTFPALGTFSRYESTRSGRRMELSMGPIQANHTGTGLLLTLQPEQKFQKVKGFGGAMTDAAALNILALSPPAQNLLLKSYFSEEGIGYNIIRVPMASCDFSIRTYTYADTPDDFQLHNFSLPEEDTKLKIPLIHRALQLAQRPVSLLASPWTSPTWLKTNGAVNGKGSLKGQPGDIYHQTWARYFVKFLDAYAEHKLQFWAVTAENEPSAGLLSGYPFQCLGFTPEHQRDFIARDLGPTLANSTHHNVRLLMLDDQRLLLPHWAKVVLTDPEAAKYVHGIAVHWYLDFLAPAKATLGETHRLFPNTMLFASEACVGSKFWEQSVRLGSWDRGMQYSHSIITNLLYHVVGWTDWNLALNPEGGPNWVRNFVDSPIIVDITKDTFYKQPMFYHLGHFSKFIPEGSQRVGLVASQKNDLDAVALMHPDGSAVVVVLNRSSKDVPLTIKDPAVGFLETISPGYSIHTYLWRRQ
#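 Compounds titrated against 0.2 nM normal enzyme, 30 uM resorufin beta-D-glucopyranoside substrate, citrate/phosphate buffer with taurocholate and tween-20, pH 5.9. Reaction ran 20 min at room temperature; fluorescence (Ex 548/Em 600) gave AC50.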
# * hit, by the source's call; i = inactive; ? = inconclusive; nt = no result given; ! = not confirmed by another sample; [ ] = dose if it differs, or a comment. This is a sample that favours compounds with a hit; in the whole collection about 4.5% have one here. Unless noted, the call rests on the fitted dose curve; in most records, active means well fitted curve in the direction sought with a large enough effect; inconclusive means small, poorly fitted or top-dose-only effect, or another doubt; inactive means no such curve, though single readings can be large; an effect the other way counts as inactive or inconclusive. Potency means the concentration at half of the fitted maximal effect.
SMILES,Casp7 inh,Caspase-1 inhib,TSHR agonist,ERK AVP block,HEK293 cAMP ctrl,GBA mod
COc1ccc(Cl)cc1-c1nc(-c2ccncc2)no1,-1.0%,0.0%,9.0%,-9.0%,17.3%,>76.9
Cc1cccc(S(=O)(=O)c2c(N)n(/N=C/c3ccco3)c3nc4ccccc4nc23)c1,-12.1%,-10.2%,-6.6%,-11.9%,-0.8%,6.08*
CN(C)C(=O)c1ccc(-c2ccc3ncnc(N(C)C)c3c2)cc1,-3.6%,-3.2%,8.8%,-16.6%,5.7%,nt
COc1ccc2c(c1)c(CC(=O)N1CCOCC1)c(C)n2C(=O)c1ccc(Cl)cc1,0.6%,0.8%,?,-12.9%,39.8µM*!,nt
COc1ccc(Oc2ncc3ncc(=O)n(C)c3n2)cc1,-2.1%,-1.5%,-0.2%,-6.6%,10.3%,nt
CC(C)NC(=O)N1CCC2(CC1)CCN(S(C)(=O)=O)CC2,-0.5%,-2.2%,14.5%,1.8%,3.4%,nt
O=C(NCCCN1CCOCC1)c1ccc(Cc2nc3ccccc3[nH]2)cc1,0.2%,-3.7%,-4.1%,nt,-8.8%,nt
Cc1cc(S(=O)(=O)Nc2ccccc2C(=O)O)ccc1F,-1.8%,-2.2%,1.8%,nt,1.4%,nt
COC(=O)c1ccc(CSc2nc(-c3ccccc3)cs2)o1,-1.1%,-2.0%,?,-16.6%,39.8µM*,>76.9
CCOC(=O)c1cc(-c2ccc3c(c2)OCCO3)nc2c1c(C)nn2CCC#N,?,nt,?,-10.4%,20µM*,>76.9
O=C1C(SCCO)=C(SCCO)C(=O)c2ccccc21,-11.0%,15.8µM*,?,15.8µM*,25.1µM*!,nt
CCOc1ccccc1NC(=O)c1ccccc1-c1nc(-c2ccccc2OC)no1,-3.7%,-2.4%,?,-6.4%,20µM*,>76.9
Cc1ccc(CSc2nnc(-c3cccs3)n2C)cc1,0.1%,1.2%,28.8%,-0.3%,24.0%,>76.9
CC(C)C(c1nnnn1Cc1ccco1)N1CCN(c2nc3ccccc3s2)CC1 (stereo not given),2.5%,-3.4%,nt,2µM*,27.1%,>76.9
COc1cccc(NC(=O)c2ccccc2-c2nc(-c3cccc(C)c3)no2)c1,-1.1%,-1.6%,?,-18.7%,15.8µM*,nt
CN(Cc1ccco1)c1nc(-c2cccnc2)nc2ccccc12,-8.6%,-6.2%,?,?,25.1µM*,nt
Cc1ccc(-c2nnn(CC(=O)Nc3cccc4cccnc34)n2)o1,-3.6%,-2.2%,?,-4.0%,25.1µM*,nt
COc1ccccc1CNc1cc(-c2ccccc2OC)ncn1,-0.5%,-0.4%,?,7.94µM*,15.8µM*,nt
CC(C)[C@H](Nc1ncnc2nc[nH]c12)C(=O)O,0.5%[11.5 µM],-2.8%[11.5 µM],1.2%[11.4 µM],-11.4%[11.5 µM],-0.8%[11.4 µM],nt
COc1ccc2c(c1)c(CC(=O)OCC(=O)O)c(C)n2C(=O)c1ccc(Cl)cc1,-0.1%,-0.3%,-11.0%[25.6 µM],1.9%,-2.5%[25.6 µM],nt
OC[C@@H]1O[C@@H](n2cnc3c(NC4CCCC4)ncnc32)[C@@H](O)[C@H]1O,2.4%,2.3%,?,-29.6%,?,nt
COc1ccccc1-c1nc(N(C)Cc2ccco2)c2ccccc2n1,-4.5%,-1.9%,?,-28.6%,25.1µM*,nt
CCOC(=O)c1sc(N)c(C(=O)Nc2ccc(C)cc2C)c1C,-3.0%,-6.1%,-10.7%,nt,-11.3%,nt
COC(=O)CSc1nsc(SCC(=O)OC)c1C#N,1.0%,-1.1%,?,15.8µM*,?,>76.9
COC(=O)[C@@]1(Cc2ccc(F)cc2)[C@H]2c3cc(C(=O)N4CCCC4)n(Cc4ccc(S(C)(=O)=O)cc4)c3C[C@H]2CN1C(=O)c1ccccc1,-6.6%,-4.0%,?,-1.8%,15.8µM*,nt
SMILES,Casp7 inh,Caspase-1 inhib,TSHR agonist,ERK AVP block,HEK293 cAMP ctrl,GBA mod
COc1cc(-n2nc(C)c3c2OC(N)=C(C#N)C3c2ccccc2)c(Cl)c(Br)c1O (stereo not given),-2.9%,-3.5%,-48.2%,31.6µM*,-28.2%,?
O=C1OC(Nc2nc3ccccc3s2)c2ccccc21 (stereo not given),0.1%,-2.3%,-3.8%,-6.6%,4.3%,15.1*
C[C@@H]1c2ccccc2Cn2cc3c(c21)C(=O)c1cccc(OP(=O)(O)OCc2ccccc2)c1C3=O,-23.4%[11.5 µM],-8.6%[11.5 µM],-3.9%[11.4 µM],-0.7%[11.5 µM],-3.6%[11.4 µM],nt
C=CCC1C=CC(Oc2ccc(OC)cc2)C(COC(=O)c2ccc(Br)cc2)O1 (stereo not given),-1.3%[11.5 µM],-1.7%[11.5 µM],7.8%[11.4 µM],18.5%[11.5 µM],9.8%[11.4 µM],nt
Cn1c(=O)n(CCc2ccccc2)c(=O)c2c1nc1n2CCCN1CCc1ccccc1,-5.7%,-4.9%,-16.5%,12.6µM*,-29.6%,8.99*
CC(C)CCNC(=O)C1CCN(S(=O)(=O)c2ccc3c(c2)CCC(=O)N3)CC1,-3.1%,1.6%,?,-7.9%,6.31µM*,nt
Nc1nc(CN2CCN(c3ccccn3)CC2)nc(Nc2ccc(Cl)cc2)n1,-1.7%,-3.0%,4.5%,31.6µM*,6.5%,i
CC(=O)NCCNc1ncnc2ccc(-c3ccc4c(c3)OCO4)cc12,-3.8%,-3.5%,-0.4%,-5.8%,11.0%,nt
CCO[C@H](c1cc(OC)cc([N+](=O)[O-])c1OC)[C@H](C)/C=C\CC(=O)OC,-0.4%[11.5 µM],0.2%[11.5 µM],12.5%[11.4 µM],3.8%[11.5 µM],2.9%[11.4 µM],nt
O=C(O)[C@H](CCc1ccccc1)N1C(=O)c2ccccc2C1=O,-0.6%[11.5 µM],-3.5%[11.5 µM],2.2%[11.4 µM],22.3%[11.5 µM],-4.5%[11.4 µM],nt
COc1cccc(-c2nc(NCc3ccccc3OC)c3ccccc3n2)c1,-5.2%,-4.7%,nt,-24.0%,-7.3%,nt
NC1=NC(c2cn(-c3ccccc3)nc2-c2cccs2)n2c(nc3ccccc32)N1 (stereo not given),-4.2%,-3.5%,-3.5%,?,-6.5%,11.7*
C=CCn1c(C)cc(C(=O)CSc2nnc(Cc3ccccc3)o2)c1C,-0.2%,-1.6%,?,-25.3%,?,nt
O=C1CCCC/C1=C\Nc1ccc(Cl)cn1,-1.7%,-1.9%,-0.6%[11.4 µM],6.2%,5.9%,13.9*
O=C(CSc1nc2ccccc2c(=O)n1Cc1ccco1)NCc1ccccc1,3.1%,-4.1%,?,30.1%,25.1µM*,>76.9
O=C(Nc1ccc(Br)c2cccnc12)c1ccc(Cn2cc(Cl)cn2)o1,-0.4%,-1.4%,nt,-7.4%,24.4%,9.25*
C[C@H]1COC(=O)[C@H]2CCCN2C(=O)[C@@H](C)COC(=O)[C@H]2CCCN2C1=O,-0.7%[11.5 µM],-1.2%[11.5 µM],-3.4%[11.4 µM],-7.5%[11.5 µM],0.2%[11.4 µM],nt
CSc1nnc2c3cc(F)ccc3n(Cc3ccccc3)c2n1,0.0%,0.1%,22.1%,-23.9%,29.2%,>76.9
CC1CCc2c(nc3ncnn3c2N2CCN(c3ccccc3)CC2)C1 (stereo not given),-2.2%,-0.3%,?,-5.7%,25.1µM*,>76.9

# Source: PubChem
